{"source": "PubChem BioAssay (NCI)", "note": "This is part of a sample that, as a whole, favours compounds with a hit. Of some 83,000 tested, about 20% had one in any assay.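 Cell lines were cultured in 96-well plates, exposed to a single compound concentration, and assessed for percent growth 48 hours later.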 Calls of active or inactive are those of the source. Rule for the calls: active = growth percent below 10; inactive = the rest."}
{"system": "HL-60(TB) leukemia", "test": "NCI-60 one-dose screen, 48 h (100 = growth as untreated, 0 = no growth, -100 = all killed)", "conditions": "10 µM unless noted"}
{"compound": "O=S(=O)(NCCNc1cc(-c2cn(-c3ccccc3)nc2-c2cccc(O)c2)ccn1)c1ccccc1", "growth": "33.9% (inactive)"}
{"compound": "O=C1CC(c2ccc(Cl)cc2)c2ncn(-c3cccc(Cl)c3)c2N1", "note": "(stereo not given)", "growth": "-4.87% (active)"}
{"compound": "Cc1nn(-c2cc(NC3CCC(O)CC3)c3c(=O)[nH]c(CCC(F)(F)F)cc3c2)c2c1C(=O)CC(C)(C)C2", "note": "(stereo not given)", "growth": "28% (inactive)"}
{"compound": "Nc1ccc2c(c1)C(=O)C(=O)c1c-2nc2ccccn12", "growth": "-47.3% (active)"}
{"compound": "COc1cc(/C=C/c2cc(/C=C/c3ccc(O)c(OC)c3)n(C(=O)Nc3ccc(C)cc3)n2)ccc1O", "growth": "-28.2% (active)"}
{"compound": "C=CC(=O)Nc1cc2c(Nc3ccc(F)c(Cl)c3)ncnc2cc1OCCCN1CCOCC1", "growth": "-26.7% (active)"}
{"compound": "CN1CCCc2cc(/C=C3/SC(=S)N(CCc4ccc(O)cc4)C3=O)ccc21", "growth": "8.87% (active)"}
{"compound": "COc1ccc(-c2cc(-c3ccc(N(C)C)cc3)nc(NC(=O)c3cccnc3)n2)cc1", "growth": "109% (inactive)"}
{"compound": "COc1cc(NC(=O)COc2cc(C)nc3ccc(OC)cc23)cc(OC)c1", "growth": "80.3% (inactive)"}
{"compound": "O=S(=O)(NCCNc1nccc(-c2c(-c3ccc(F)c(O)c3)nc3sccn23)n1)c1ccc(Cl)cc1", "growth": "-26.9% (active)"}
{"compound": "COc1ccc(-c2nc(N/N=C/c3cccc(O)c3)nc(N3CCOCC3)c2C#N)cc1", "growth": "49.2% (inactive)"}
{"compound": "C#C[C@]1(O)CC[C@H]2[C@@H]3CC=C4c5sc(Nc6cc(F)ccc6F)nc5CC[C@]4(C)[C@H]3CC[C@@]21C", "growth": "-1.19% (active)"}
{"compound": "Oc1ccccc1\\C=N/N=C/C=C/c1ccccc1", "growth": "38.5% (inactive)"}
{"compound": "CC(C)=CCNc1ncnc2c1ncn2C1OC(COP(=O)(O)O)C(O)C1O", "note": "(stereo not given)", "growth": "-38.4% (active)"}
{"compound": "Cc1nn(-c2ccccc2)c(-n2ccnc2)c1/C=N/Nc1nc(-c2ccc(Cl)c(Cl)c2)cs1", "growth": "76.6% (inactive)"}
{"compound": "Cc1ccc(C2CC(c3cccc(Nc4ccncc4)c3)=NN2c2cc(Cl)cc(Cl)c2)cc1", "note": "(stereo not given)", "growth": "14.8% (inactive)"}
{"compound": "Cc1ccc(CSCc2ccc(C(=O)NC3CC3)o2)cc1", "growth": "59.5% (inactive)"}
{"compound": "Cc1cc(NCc2cc(Nc3ccnc4cc(Cl)ccc34)ccc2F)nc(N2CCCC2)n1", "growth": "-59.5% (active)"}
{"compound": "CC(=O)OC/C=C(/C)C[P+](c1ccccc1)(c1ccccc1)c1ccccc1", "growth": "44.9% (inactive)"}
{"compound": "COc1cc(CSc2nc3ccc(C)cc3c(=O)n2Cc2ccccc2)cc(OC)c1OC", "growth": "17% (inactive)"}
{"compound": "COc1ccc(-c2cn(-c3cccc(C(=O)/C=C/c4cc(OC)c(OC)c(OC)c4)c3)c(=O)[nH]2)cc1", "growth": "5.72% (active)"}
{"compound": "O=C(CCCCCCSc1nc(-c2ccccc2)cc(-c2ccccc2)n1)NO", "growth": "-33.2% (active)"}
{"compound": "O=C(NC(=S)NNC(=S)NNc1ccccc1)c1ccccc1", "growth": "0.166% (active)"}
{"compound": "Cc1cc(NS(=O)(=O)c2ccccc2)c(OS(=O)(=O)c2ccccc2)cc1C", "growth": "105% (inactive)"}
{"compound": "O=S1(=O)N(CCNc2nccc(-c3c(-c4cccc(O)c4)nc4sccn34)n2)CCN1Cc1ccccc1", "growth": "91.8% (inactive)"}
{"compound": "C[C@@H]1C(=O)N(C[C@@H](Cc2ccccc2)NC(=O)OCc2ccccc2)[C@]1(Cc1ccccc1)C(=O)OCc1ccccc1", "growth": "13.1% (inactive)"}
{"compound": "CC(=O)N1N=C(c2ccc(Nc3nc(NCCO)nc(NCCO)n3)cc2)CC1c1ccc(Cl)cc1", "note": "(stereo not given)", "growth": "117% (inactive)"}
{"compound": "COc1ccc(-c2cc(C(=O)N3N=C(c4ccc(N)cc4)CC3c3ccccc3)c3ccccc3n2)cc1", "note": "(stereo not given)", "growth": "-28% (active)"}
{"compound": "CN1CCN(Cc2ccc(NC(=O)c3cncc(C#Cc4c(N)ncc5ccc(C#N)cc45)c3)cc2C(F)(F)F)CC1", "growth": "9.71% (active)"}
{"compound": "O=C(CCCCCCC(=O)Nc1ccc2c(c1)/C(=C/c1ccc[nH]1)C(=O)N2)NO", "growth": "16.5% (inactive)"}
{"compound": "Oc1ccc(N=Nc2nccs2)c(O)c1", "growth": "5.98% (active)"}
{"compound": "Cn1c2ccccc2c2ccccc21", "growth": "95.9% (inactive)"}
{"compound": "CCOC(=O)n1cc(-c2nonc2-c2cn(C)c3ncccc23)c2cc(F)ccc21", "growth": "92.8% (inactive)"}
{"compound": "O=C1Nc2ccccc2C12CC(c1ccccc1)=NN2", "note": "(stereo not given)", "growth": "-8.55% (active)"}
{"compound": "COc1ccc2nc3c(cc2c1)C(=O)CC(C(F)(F)F)C3", "note": "(stereo not given)", "growth": "-15.1% (active)"}
{"compound": "Fc1cnccc1-c1nc2ccc3[nH]ncc3c2c2c1CCCC2", "growth": "16.9% (inactive)"}
{"compound": "O=C1/C(=C/c2ccc(O)cc2)CSc2ccc(Cl)cc21", "growth": "22.7% (inactive)"}
{"compound": "CCOC(=O)C1CCN(S(=O)(=O)/N=C2/NC(=O)NC2=C(Cl)Cl)CC1", "growth": "-45.9% (active)"}
{"compound": "Cc1n(Cc2ccc3ccccc3n2)cc[n+]1Cc1ccc2ccccc2n1", "growth": "34.2% (inactive)"}
{"compound": "CCOC(=O)C1C(=O)NC(C(=O)OCC)(C(=O)OCC)C1CC", "note": "(stereo not given)", "growth": "106% (inactive)"}
